Results taken from PubChem BioAssay AID1159580 (chemical genetic matrix, 2015).
The campaign covered roughly 5,500 compounds. About 2,000 (36%) were called active. About 18% were inconclusive and are not listed. Rule as the data show it: active = normalized growth mostly below about 0.91 (no sharp cut-off); inconclusive = no clear call, values can overlap the other calls; inactive = mostly above about 0.92. The list shows a part of the results.

Assay: chemical genetic growth profiling, strain panel (AID 1159580);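 also: tested at 20 µM; growth read once vehicle control cultures reached saturation at 30 °C; 1 = growth at the plate median or of vehicle wells; lower values mean less growth of the strain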
Conditions: S. cerevisiae deletion strains, growth OD

Measured: normalized growth

O=C(CNC(=O)c1ccc(Cl)cc1)NO
inactive: locus YAL021C, strain ccr4, active compounds read low 1.01 | locus YAL026C, strain drs2, active compounds read low 1.01 | locus YAL030W, strain snc1, active compounds read low 1.01 | locus YBL061C, strain skt5, active compounds read low 1.01 | locus YBR009C, strain hhf1, active compounds read low 1.01 | locus YBR023C, strain chs3, active compounds read low 1.02 | locus YBR171W, strain sec66, active compounds read low 1.02 | locus YBR231C, strain swc5, active compounds read low 1.01 | locus YBR279W, strain paf1, active compounds read low 1.01 | locus YCL011C, strain gbp2, active compounds read low 1.01 | locus YCL016C, strain dcc1, active compounds read low 1.02 | locus YCL061C, strain MRC1, active compounds read low 1 | locus YCL069W, strain vba3, active compounds read low 1.01 | locus YCR088W, strain abp1, active compounds read low 1.01 | locus YDL005C, strain med2, active compounds read low 1.02 | locus YDL040C, strain nat1, active compounds read low 1.01 | locus YDR001C, strain nth1, active compounds read low 1 | locus YDR069C, strain doa4, active compounds read low 1.01 | locus YDR137W, strain rgp1, active compounds read low 1.03 | locus YDR159W, strain sac3, active compounds read low 1.01 | locus YDR195W, strain ref2 0.972 | locus YDR297W, strain sur2, active compounds read low 1.04 | locus YDR334W, strain swr1, active compounds read low 1.02 | locus YDR335W, strain msn5, active compounds read low 1.02 | locus YDR392W, strain spt3, active compounds read low 1 | locus YEL003W, strain gim4, active compounds read low 1.01 | locus YEL037C, strain rad23, active compounds read low 1.04 | locus YEL061C, strain CIN8 (second series), active compounds read low 1.01 | locus YER015W, strain faa2, active compounds read low 1.01 | locus YER016W, strain bim1, active compounds read low 1.02 | locus YER111C, strain swi4, active compounds read low 1.01 | locus YER155C, strain BEM2 (second series), active compounds read low 1.03 | locus YFR010W, strain ubp6, active compounds read low 1.02 | locus YGL167C, strain pmr1, active compounds read low 1.01 | locus YGL173C, strain kem1, active compounds read low 1.02 | locus YGL227W, strain vid30, active compounds read low 1.01 | locus YGL240W, strain doc1, active compounds read low 1.01 | locus YGL253W, strain hxk2, active compounds read low 1.01 | locus YHR013C, strain ard1, active compounds read low 1.04 | locus YHR027C, strain rpn1, active compounds read low 1.01 | locus YHR030C, strain SLT2, active compounds read low 1.02 | locus YHR079C, strain IRE1, active compounds read low 1.03 | locus YHR142W, strain chs7, active compounds read low 0.997 | locus YJL092W, strain hpr5, active compounds read low 1.01 | locus YJL095W, strain BCK1 (second series), active compounds read low 1 | locus YJL095W, strain BCK1, active compounds read low 1.06 | locus YJL115W, strain asf1, active compounds read low 1.02 | locus YJL129C, strain trk1, active compounds read low 1.03 | locus YJL154C, strain vps35, active compounds read low 1.02 | locus YJL164C, strain tpk1, active compounds read low 1.01 | locus YJL166W, strain qcr8, active compounds read low 1.01 | locus YJL187C, strain SWE1, active compounds read low 1.01 | locus YJR066W, strain TOR1, active compounds read low 0.941 | locus YKL160W, strain elf1, active compounds read low 1.01 | locus YKR026C, strain gcn3, active compounds read low 0.992 | locus YKR091W, strain srl3, active compounds read low 1.01 | locus YLL001W, strain dnm1, active compounds read low 1.03 | locus YLL026W, active compounds read low 1.01 | locus YLL041C, strain sdh2, active compounds read low 1.02 | locus YLR027C, strain aat2, active compounds read low 1.01 | locus YLR113W, strain HOG1, active compounds read low 1.04 | locus YLR221C, strain rsa3, active compounds read low 1.01 | locus YLR258W, strain gsy2, active compounds read low 1.02 | locus YLR262C, strain YPT6 (second series), active compounds read low 1.03 | locus YLR320W, strain mms22, active compounds read low 1.01 | locus YLR342W, strain FKS1, active compounds read low 1.01 | locus YLR357W, strain rsc2, active compounds read low 1.02 | locus YLR370C, strain arc18, active compounds read low 1.01 | locus YLR384C, strain iki3, active compounds read low 1.02 | locus YML120C, strain ndi1, active compounds read low 1.01 | locus YMR058W, strain fet3, active compounds read low 1.01 | locus YMR125W, strain sto1, active compounds read low 1.01 | locus YMR129W, active compounds read low 1.01 | locus YMR205C, strain PFK2, active compounds read low 1.01 | locus YMR231W, strain pep5, active compounds read low 1.02 | locus YNL071W, strain lat1, active compounds read low 1.02 | locus YNL183C, strain NPR1, active compounds read low 0.951 | locus YNL209W, strain ssb2, active compounds read low 1.02 | locus YNL248C, strain rpa49, active compounds read low 1.01 | locus YNL322C, strain KRE1 (second series), active compounds read low 1.01 | locus YNR049C, strain mso1, active compounds read low 1.01 | locus YOR001W, strain rrp6, active compounds read low 1.02 | locus YOR070C, strain gyp1, active compounds read low 1.02 | locus YOR080W, strain dia2, active compounds read low 1.01 | locus YOR083W, strain WHI5, active compounds read low 1.01 | locus YOR106W, strain vam3, active compounds read low 1.02 | locus YOR231W, strain MKK1, active compounds read low 1.01 | locus YOR265W, strain rbl2, active compounds read low 1.01 | locus YOR270C, strain vph1, active compounds read low 1.05 | locus YOR290C, strain snf2, active compounds read low 1.03 | locus YPL051W, strain arl3, active compounds read low 1.01 | locus YPL078C, strain atp4, active compounds read low 1.01 | locus YPL106C, strain sse1, active compounds read low 1.04 | locus YPL240C, strain hsp82, active compounds read low 1.02 | locus YPL256C, strain CLN2, active compounds read low 0.997
